# In ChEMBL document CHEMBL2218924, “A broad activity screen in support of a chemogenomic map for kinase signalling research and drug discovery” (Biochem J, 2013):
# Experiments:
# [1] = target: T1, Serine/threonine-protein kinase 17A (Homo sapiens) (UniProt Q9UEE5); settings: at 10 µM
# T1 sequence (whole entry): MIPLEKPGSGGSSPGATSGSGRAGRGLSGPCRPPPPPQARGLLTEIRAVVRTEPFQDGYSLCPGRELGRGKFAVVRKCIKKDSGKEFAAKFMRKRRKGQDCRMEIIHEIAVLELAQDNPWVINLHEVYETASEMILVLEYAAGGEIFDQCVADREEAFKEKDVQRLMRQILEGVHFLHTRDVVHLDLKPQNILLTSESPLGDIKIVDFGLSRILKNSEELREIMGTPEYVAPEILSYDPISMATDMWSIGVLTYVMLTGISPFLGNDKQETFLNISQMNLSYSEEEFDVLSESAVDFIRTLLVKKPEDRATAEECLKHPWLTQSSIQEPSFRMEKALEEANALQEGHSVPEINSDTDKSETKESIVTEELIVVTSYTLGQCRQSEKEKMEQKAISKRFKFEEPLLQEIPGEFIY
# [2] = target: T2, Dual specificity tyrosine-phosphorylation-regulated kinase 2 (Homo sapiens) (UniProt Q92630); settings: at 1 µM
# T2 sequence (whole entry): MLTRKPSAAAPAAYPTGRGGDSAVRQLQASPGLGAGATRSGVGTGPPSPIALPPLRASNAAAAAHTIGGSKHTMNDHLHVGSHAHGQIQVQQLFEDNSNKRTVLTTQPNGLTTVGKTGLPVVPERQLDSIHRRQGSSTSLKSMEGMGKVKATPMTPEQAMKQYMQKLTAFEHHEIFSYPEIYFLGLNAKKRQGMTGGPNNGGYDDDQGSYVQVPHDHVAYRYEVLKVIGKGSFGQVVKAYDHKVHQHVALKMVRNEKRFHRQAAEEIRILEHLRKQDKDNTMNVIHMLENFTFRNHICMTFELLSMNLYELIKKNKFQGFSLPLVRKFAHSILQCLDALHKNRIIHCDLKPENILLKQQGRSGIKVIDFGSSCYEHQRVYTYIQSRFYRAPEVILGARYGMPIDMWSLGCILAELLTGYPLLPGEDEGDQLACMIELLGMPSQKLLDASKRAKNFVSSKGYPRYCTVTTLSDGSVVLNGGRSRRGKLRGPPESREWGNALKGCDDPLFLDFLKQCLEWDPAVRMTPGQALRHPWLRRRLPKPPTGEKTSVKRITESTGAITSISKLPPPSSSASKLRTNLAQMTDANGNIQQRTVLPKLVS
# [3] = target: T2, Dual specificity tyrosine-phosphorylation-regulated kinase 2 (Homo sapiens); settings: at 10 µM
# [4] = target: T3, Ephrin type-A receptor 1 (Homo sapiens) (UniProt P21709); settings: at 1 µM
# T3 sequence (whole entry): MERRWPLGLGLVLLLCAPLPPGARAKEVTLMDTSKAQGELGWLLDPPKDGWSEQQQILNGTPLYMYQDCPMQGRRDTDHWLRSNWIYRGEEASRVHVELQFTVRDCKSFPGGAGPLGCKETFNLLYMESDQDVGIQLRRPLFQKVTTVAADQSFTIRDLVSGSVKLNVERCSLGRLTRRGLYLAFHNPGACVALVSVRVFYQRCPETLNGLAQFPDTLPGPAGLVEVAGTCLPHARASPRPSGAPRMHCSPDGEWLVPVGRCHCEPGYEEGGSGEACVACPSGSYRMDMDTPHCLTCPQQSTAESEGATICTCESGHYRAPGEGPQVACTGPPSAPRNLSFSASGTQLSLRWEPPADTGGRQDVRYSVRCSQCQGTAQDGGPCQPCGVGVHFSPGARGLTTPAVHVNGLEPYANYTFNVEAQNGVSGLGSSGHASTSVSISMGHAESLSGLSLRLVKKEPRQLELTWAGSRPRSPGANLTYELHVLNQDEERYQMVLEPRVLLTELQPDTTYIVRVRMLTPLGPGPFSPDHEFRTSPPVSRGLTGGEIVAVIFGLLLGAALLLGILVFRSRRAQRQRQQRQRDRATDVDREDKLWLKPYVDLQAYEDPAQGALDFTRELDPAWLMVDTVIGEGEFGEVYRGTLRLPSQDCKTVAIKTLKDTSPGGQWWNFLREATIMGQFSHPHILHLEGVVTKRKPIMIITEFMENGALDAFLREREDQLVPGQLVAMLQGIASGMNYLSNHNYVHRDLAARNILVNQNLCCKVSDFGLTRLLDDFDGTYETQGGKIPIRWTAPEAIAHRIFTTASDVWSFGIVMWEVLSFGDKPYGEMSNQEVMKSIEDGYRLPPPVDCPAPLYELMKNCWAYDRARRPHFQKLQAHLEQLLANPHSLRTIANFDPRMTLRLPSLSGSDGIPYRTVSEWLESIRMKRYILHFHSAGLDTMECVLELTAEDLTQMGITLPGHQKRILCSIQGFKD
# [5] = target: T3, Ephrin type-A receptor 1 (Homo sapiens); settings: at 10 µM
# [6] = target: Ephrin type-A receptor 2 (Homo sapiens) (UniProt P29317); settings: at 1 µM
# [7] = target: Ephrin type-A receptor 2 (Homo sapiens) (UniProt P29317); settings: at 10 µM
# [8] = target: T4, Ephrin type-A receptor 3 (Homo sapiens) (UniProt P29320); settings: at 1 µM
# T4 sequence (whole entry): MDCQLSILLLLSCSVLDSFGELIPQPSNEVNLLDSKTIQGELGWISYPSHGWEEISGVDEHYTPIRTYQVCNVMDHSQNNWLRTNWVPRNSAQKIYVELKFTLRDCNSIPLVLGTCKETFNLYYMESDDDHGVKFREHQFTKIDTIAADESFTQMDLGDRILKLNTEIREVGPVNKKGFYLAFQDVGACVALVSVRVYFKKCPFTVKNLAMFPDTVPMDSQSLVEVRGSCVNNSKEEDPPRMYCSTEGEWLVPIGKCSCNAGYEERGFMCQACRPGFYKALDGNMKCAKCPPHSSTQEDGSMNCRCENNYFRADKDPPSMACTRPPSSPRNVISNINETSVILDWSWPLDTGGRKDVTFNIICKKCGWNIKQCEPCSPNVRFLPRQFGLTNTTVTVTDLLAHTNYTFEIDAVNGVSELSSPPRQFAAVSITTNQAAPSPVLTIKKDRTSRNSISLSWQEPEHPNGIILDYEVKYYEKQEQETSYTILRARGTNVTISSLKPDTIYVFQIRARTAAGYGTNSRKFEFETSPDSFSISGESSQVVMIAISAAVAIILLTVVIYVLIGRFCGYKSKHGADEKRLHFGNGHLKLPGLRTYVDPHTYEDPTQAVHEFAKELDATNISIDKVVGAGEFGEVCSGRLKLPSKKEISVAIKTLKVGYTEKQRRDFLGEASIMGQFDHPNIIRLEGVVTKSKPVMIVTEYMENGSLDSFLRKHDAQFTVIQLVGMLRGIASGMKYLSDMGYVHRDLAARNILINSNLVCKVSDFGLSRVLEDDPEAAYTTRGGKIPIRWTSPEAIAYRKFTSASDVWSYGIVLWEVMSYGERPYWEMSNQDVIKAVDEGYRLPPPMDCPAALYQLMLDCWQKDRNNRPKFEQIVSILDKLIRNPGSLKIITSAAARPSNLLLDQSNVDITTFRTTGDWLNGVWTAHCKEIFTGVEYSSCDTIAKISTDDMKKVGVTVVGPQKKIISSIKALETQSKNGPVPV
# [9] = target: T4, Ephrin type-A receptor 3 (Homo sapiens); settings: at 10 µM
# [10] = target: Ephrin type-A receptor 4 (Homo sapiens) (UniProt P54764); settings: at 1 µM
# [11] = target: Ephrin type-A receptor 4 (Homo sapiens) (UniProt P54764); settings: at 10 µM
# [12] = target: Ephrin type-A receptor 5 (Homo sapiens) (UniProt P54756); settings: at 1 µM
# [13] = target: Ephrin type-A receptor 5 (Homo sapiens) (UniProt P54756); settings: at 10 µM
# [14] = target: Ephrin type-A receptor 7 (Homo sapiens) (UniProt Q15375); settings: at 1 µM
# [15] = target: Ephrin type-A receptor 7 (Homo sapiens) (UniProt Q15375); settings: at 10 µM
# [16] = target: T5, Ephrin type-A receptor 8 (Homo sapiens) (UniProt P29322); settings: at 1 µM
# T5 sequence (whole entry): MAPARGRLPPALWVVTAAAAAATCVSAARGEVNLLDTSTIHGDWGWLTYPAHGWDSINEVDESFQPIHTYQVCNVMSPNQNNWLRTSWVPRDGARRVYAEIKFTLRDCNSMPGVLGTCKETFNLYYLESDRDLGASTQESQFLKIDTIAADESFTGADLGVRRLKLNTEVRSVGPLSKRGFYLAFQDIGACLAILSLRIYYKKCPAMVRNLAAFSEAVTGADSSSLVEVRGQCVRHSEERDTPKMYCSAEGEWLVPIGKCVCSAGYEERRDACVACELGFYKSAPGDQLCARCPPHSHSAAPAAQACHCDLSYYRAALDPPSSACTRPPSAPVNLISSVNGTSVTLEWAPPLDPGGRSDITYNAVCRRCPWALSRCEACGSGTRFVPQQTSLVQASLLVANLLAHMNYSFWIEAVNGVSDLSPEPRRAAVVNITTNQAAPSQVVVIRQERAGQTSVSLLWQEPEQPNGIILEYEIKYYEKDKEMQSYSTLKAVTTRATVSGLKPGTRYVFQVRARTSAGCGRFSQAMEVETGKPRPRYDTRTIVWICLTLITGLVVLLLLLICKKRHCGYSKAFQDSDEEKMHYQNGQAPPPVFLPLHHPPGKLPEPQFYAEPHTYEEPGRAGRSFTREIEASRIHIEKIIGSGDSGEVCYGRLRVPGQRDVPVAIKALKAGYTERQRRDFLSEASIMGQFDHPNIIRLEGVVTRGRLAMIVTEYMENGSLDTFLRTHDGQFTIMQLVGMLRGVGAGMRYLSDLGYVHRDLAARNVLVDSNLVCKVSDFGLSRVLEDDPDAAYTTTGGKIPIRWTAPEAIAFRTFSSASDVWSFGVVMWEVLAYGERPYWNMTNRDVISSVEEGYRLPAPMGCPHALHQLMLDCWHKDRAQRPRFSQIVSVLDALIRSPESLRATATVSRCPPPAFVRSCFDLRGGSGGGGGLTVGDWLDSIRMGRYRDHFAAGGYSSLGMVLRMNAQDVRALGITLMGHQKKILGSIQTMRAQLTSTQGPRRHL
# [17] = target: T5, Ephrin type-A receptor 8 (Homo sapiens); settings: at 10 µM
# [18] = target: T6, Ephrin type-B receptor 1 (Homo sapiens) (UniProt P54762); settings: at 1 µM
# T6 sequence (whole entry): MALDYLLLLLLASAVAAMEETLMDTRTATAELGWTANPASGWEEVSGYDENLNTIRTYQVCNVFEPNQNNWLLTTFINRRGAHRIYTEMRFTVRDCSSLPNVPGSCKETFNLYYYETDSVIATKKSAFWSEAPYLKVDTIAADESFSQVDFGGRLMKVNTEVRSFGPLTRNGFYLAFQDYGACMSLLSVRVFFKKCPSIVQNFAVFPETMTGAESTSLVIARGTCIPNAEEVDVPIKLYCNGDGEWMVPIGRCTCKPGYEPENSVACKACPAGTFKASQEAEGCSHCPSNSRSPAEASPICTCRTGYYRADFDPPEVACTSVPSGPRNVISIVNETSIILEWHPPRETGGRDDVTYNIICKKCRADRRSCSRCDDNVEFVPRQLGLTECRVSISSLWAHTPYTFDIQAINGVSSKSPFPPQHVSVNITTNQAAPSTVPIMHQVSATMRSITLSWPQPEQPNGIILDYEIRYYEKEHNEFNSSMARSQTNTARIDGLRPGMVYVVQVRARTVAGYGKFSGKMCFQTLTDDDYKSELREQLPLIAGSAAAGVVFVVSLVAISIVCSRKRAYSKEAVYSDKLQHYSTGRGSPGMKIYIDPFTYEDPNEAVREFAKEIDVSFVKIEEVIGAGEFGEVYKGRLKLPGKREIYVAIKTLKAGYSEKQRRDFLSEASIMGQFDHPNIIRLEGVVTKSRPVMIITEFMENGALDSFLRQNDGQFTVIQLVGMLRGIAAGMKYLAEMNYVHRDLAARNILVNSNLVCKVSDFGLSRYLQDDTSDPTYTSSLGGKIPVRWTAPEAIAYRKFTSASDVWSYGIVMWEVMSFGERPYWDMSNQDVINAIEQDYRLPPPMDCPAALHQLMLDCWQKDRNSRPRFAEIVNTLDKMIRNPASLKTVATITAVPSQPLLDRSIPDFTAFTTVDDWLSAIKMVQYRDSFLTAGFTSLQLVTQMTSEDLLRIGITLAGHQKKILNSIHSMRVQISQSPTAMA
# [19] = target: Epidermal growth factor receptor (Homo sapiens) (UniProt P00533); settings: at 1 µM
# [20] = target: Epidermal growth factor receptor (Homo sapiens) (UniProt P00533); settings: at 10 µM
# Sequence of Ephrin type-A receptor 4 (Homo sapiens) (P54764 whole entry): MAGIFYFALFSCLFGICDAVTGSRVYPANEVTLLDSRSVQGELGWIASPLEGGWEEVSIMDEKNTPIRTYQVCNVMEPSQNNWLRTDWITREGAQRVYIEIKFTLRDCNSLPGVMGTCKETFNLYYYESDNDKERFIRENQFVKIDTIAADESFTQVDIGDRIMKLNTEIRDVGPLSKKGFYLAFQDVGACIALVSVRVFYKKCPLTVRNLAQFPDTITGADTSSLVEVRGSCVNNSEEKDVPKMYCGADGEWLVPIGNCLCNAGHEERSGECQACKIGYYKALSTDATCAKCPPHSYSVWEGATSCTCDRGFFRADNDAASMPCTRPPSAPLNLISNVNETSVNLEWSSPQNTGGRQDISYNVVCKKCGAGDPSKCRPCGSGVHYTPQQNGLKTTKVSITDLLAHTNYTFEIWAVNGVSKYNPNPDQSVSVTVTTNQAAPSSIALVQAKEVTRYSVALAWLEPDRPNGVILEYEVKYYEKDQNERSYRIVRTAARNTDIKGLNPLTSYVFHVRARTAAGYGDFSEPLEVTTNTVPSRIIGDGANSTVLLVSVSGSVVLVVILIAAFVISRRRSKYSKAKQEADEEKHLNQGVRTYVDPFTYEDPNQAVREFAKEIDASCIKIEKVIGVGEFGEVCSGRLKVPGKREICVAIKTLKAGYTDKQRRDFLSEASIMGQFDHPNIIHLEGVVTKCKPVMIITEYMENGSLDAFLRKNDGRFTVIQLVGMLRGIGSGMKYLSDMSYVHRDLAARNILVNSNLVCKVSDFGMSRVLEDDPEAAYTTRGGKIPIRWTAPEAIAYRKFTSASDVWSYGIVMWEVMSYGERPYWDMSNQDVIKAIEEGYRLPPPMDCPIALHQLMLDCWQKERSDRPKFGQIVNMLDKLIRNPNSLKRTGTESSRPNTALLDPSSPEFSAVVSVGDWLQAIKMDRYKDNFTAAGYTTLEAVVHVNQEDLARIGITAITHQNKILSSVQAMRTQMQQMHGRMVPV
# Sequence of Ephrin type-A receptor 2 (Homo sapiens) (P29317 whole entry): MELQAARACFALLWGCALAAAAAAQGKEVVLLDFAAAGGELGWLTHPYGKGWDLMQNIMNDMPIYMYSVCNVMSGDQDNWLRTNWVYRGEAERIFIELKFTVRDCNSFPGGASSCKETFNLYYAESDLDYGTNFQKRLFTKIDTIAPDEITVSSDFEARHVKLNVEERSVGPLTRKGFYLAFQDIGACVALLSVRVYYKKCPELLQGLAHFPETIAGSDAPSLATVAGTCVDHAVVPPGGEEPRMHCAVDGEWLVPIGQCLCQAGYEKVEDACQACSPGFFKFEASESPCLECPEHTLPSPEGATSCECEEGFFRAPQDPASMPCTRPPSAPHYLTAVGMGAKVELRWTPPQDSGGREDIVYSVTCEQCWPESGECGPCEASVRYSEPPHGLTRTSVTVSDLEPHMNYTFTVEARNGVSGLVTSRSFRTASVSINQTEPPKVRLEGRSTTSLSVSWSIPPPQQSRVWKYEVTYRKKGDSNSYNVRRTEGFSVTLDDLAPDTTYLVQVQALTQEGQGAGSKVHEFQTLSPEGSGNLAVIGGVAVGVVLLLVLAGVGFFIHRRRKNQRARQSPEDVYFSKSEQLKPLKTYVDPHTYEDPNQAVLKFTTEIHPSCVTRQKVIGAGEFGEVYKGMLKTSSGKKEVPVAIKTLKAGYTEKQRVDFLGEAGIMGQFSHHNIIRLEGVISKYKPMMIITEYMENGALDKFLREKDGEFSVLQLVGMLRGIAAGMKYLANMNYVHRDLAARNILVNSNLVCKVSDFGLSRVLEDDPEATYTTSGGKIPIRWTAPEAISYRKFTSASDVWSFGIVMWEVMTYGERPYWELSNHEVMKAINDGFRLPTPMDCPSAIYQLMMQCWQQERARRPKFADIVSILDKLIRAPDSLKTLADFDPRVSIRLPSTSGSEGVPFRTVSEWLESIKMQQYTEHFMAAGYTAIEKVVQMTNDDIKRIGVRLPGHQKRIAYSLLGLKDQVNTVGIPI
# Sequence of Epidermal growth factor receptor (Homo sapiens) (P00533 whole entry): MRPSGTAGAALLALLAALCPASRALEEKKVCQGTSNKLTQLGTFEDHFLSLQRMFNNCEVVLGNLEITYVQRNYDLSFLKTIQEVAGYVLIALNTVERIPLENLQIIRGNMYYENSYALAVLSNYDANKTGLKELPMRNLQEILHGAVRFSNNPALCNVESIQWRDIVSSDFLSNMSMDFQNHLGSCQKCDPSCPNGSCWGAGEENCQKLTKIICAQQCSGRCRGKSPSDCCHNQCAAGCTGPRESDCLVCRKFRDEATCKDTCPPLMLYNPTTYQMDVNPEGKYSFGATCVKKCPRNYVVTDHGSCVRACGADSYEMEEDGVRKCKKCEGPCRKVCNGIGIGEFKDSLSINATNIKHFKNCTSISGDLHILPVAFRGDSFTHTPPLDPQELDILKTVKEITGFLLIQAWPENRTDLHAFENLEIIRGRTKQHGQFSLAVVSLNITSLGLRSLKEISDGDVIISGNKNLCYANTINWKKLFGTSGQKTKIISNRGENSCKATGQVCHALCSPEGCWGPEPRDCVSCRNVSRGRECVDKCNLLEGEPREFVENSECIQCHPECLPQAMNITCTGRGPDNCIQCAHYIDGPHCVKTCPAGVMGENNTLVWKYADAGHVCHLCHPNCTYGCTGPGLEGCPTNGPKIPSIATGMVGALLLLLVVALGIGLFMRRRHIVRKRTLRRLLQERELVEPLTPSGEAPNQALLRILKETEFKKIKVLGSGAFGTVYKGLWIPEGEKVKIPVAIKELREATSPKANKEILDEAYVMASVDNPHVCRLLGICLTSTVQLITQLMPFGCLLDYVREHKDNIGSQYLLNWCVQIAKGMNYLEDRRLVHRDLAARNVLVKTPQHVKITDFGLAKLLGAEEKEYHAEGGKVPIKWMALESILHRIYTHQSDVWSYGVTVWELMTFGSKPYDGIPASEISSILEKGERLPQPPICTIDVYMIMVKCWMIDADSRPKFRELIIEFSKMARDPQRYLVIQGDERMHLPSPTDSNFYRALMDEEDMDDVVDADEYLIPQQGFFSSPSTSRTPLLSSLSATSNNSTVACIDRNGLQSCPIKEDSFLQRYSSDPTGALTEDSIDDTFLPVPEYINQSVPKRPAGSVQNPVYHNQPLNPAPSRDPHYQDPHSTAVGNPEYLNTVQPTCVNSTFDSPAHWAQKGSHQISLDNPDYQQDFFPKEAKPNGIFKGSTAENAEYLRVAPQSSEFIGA
# Sequence of Ephrin type-A receptor 7 (Homo sapiens) (Q15375 28-998 limits assumed): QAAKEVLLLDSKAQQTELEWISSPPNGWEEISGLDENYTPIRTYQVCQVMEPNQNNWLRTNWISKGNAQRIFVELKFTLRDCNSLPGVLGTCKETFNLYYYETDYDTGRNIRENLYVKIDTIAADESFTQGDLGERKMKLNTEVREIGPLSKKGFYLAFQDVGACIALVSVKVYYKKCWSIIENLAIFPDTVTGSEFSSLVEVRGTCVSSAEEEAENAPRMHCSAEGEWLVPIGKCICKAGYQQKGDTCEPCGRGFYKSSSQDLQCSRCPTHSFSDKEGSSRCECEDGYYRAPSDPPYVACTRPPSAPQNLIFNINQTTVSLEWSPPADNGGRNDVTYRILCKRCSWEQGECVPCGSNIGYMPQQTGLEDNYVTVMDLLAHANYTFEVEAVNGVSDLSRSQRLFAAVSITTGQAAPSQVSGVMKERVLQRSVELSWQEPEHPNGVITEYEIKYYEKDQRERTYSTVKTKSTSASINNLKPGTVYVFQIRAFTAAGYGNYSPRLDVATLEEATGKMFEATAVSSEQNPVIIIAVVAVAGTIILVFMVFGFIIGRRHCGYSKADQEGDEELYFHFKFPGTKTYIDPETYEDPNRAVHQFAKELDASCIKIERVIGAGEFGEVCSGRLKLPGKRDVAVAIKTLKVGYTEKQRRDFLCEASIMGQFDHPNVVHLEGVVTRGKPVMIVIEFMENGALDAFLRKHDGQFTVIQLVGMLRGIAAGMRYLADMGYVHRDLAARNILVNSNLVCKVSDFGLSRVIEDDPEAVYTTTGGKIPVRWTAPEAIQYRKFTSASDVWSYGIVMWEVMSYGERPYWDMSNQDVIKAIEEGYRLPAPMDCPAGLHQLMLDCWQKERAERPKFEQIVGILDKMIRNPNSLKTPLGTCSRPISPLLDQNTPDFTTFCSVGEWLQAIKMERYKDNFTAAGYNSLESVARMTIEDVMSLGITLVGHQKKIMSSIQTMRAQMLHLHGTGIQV
SMILES,residual activity [1] [%],residual activity [2] [%],residual activity [3] [%],residual activity [4] [%],residual activity [5] [%],residual activity [6] [%],residual activity [7] [%],residual activity [8] [%],residual activity [9] [%],residual activity [10] [%],residual activity [11] [%],residual activity [12] [%],residual activity [13] [%],residual activity [14] [%],residual activity [15] [%],residual activity [16] [%],residual activity [17] [%],residual activity [18] [%],residual activity [19] [%],residual activity [20] [%]
COc1cc2ncnc(Nc3ccc(O)c(Br)c3)c2cc1OC,18,48,10,35,8,90,30,79,20,89,41,74,21,34,7,70,28,62,–,–
O=C1NC(=O)c2c1c1c3ccccc3[nH]c1c1[nH]c3cc(Br)ccc3c21,4,100,75,96,86,98,114,93,86,104,92,111,91,99,93,95,88,106,–,–
CC(C)n1cnc2c(NCc3ccccc3)nc(NCCCO)nc21,134,99,89,99,91,102,112,101,101,109,104,96,84,84,78,97,94,93,-1,-2
Ic1cccc(CSc2nnc(-c3ccncc3)o2)c1,3,87,60,95,88,90,91,96,83,104,103,106,99,88,81,89,87,95,–,–
O=[N+]([O-])c1ccc(-c2nc(-c3ccc(F)cc3)c(-c3ccncc3)[nH]2)cc1,104,100,91,83,92,89,97,99,90,105,107,100,94,–,101,93,–,103,87,95
COc1ccc(CNc2nc(N(CCO)CCO)nc3c2ncn3C(C)C)cc1,85,87,67,95,81,95,117,82,90,110,110,126,105,92,73,99,88,105,97,116
O=c1c2ccccc2[nH]c(=S)n1CCN1CCC(=C(c2ccc(F)cc2)c2ccc(F)cc2)CC1,90,102,96,95,89,116,100,109,96,112,100,110,92,106,92,115,111,90,–,–
